Measured values published in the supplement of paper PMC10849652.
Of roughly 7,900 targets only a part is listed; those with a hit were picked by preference. About 0.6% of all pairs of compound and target were hits. Values without a mark were called inactive.

How the values were obtained:
Assay in all cases: log2 fold change, soluble protein after heating vs DMSO (PISA); higher = thermal stabilisation; K562 cells, 10 uM, 30 min; active = over 0.2 and 3.5 SD of the protein, either way, in both replicates (recomputed)
IRAK-1-4 Inhibitor I = compound: C1COCCN1CCN2C3=CC=CC=C3N=C2NC(=O)C4=CC(=CC=C4)[N+](=O)[O-] [IRAK-1-4 Inhibitor I]
In short: (§1)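 Aliquots of K562 cells (2×10^6 cells/mL) treated with 10 μM compound for 30 min were heated for 3 min over 48°C-58°C. After pooling and extraction in PBS with 0.5% NP-40 at 4°C, soluble protein from a 21,000xg, 90 min spin was quantified by TMTpro 16plex LC-MS/MS with channel sums equalised. Thermal stability is expressed against control samples, from duplicates, as a log2 fold change.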

ibrutinib = compound: C=CC(=O)N1CCC[C@@H](n2nc(-c3ccc(Oc4ccccc4)cc3)c3c(N)ncnc32)C1 [ibrutinib]
In short: as §1

[1] = compound: CC(=O)c1cnc2ccc(-c3cc(Cl)c(O)c(Cl)c3)nc2c1N[C@H]1CC[C@H](CN(C)C)CC1
In short: as §1

ralimetinib = compound: CC(C)(C)Cn1c(N)nc2ccc(-c3[nH]c(C(C)(C)C)nc3-c3ccc(F)cc3)nc21 [ralimetinib]
In short: as §1

[2] = compound: CC(C)(O)CC(=O)NCCn1ccc2ncnc(Nc3ccc(Oc4cccc(C(F)(F)F)c4)c(Cl)c3)c21
In short: as §1

[3] = compound: CC(C)C1=C2N=C(C=C(N2N=C1)NCC3=CC=CC=C3)NCCCCCCN
In short: as §1

[4] = compound: CC(C)C[C@@H](C=O)NC(=O)[C@H](CC(C)C)NC(=O)[C@H](CC(C)C)NC(=O)OCc1ccccc1
In short: as §1

pinometostat = compound: CC(C)N(C[C@H]1O[C@@H](n2cnc3c(N)ncnc32)[C@H](O)[C@@H]1O)[C@H]1C[C@@H](CCc2nc3cc(C(C)(C)C)ccc3[nH]2)C1 [pinometostat]
In short: as §1

[5] = compound: CC1=C(C(CC(=O)N1)C2=CC=C(C=C2)C(F)(F)F)C(=O)NC3=C(C=C4C(=C3)C=NN4)F
In short: as §1

[6] = compound: CC1=C(C2=C(C=C1)C(=O)C3=CC=CC=C3N2CCCN)C
In short: as §1

[7] = compound: CC1=C(C=C(C=C1)NC(=O)C2=CC(=CC=C2)C(C)(C)C#N)NC3=CC4=C(C=C3)N=CN(C4=O)C
In short: as §1

[8] = compound: CC1=C(C=C(C=C1)NC(=O)C2=CC(=CC=C2)N(C)C)NC(=O)C3=CC=C(C=C3)O
In short: as §1

[9] = compound: CC1=CC=C(C=C1)SC2=C3C=C(SC3=CN=C2)C(=O)N
In short: as §1

[10] = compound: CC1=NC(=CC=C1)C2=C(N=C(N2)C(C)(C)C)C3=CC4=NC=CN=C4C=C3
In short: as §1

Nexturastat A = compound: CCCCN(Cc1ccc(C(=O)NO)cc1)C(=O)Nc1ccccc1 [Nexturastat A]
In short: as §1

vemurafenib = compound: CCCS(=O)(=O)Nc1ccc(F)c(C(=O)c2c[nH]c3ncc(-c4ccc(Cl)cc4)cc23)c1F [vemurafenib]
In short: as §1

[11] = compound: CCCS(=O)(=O)Nc1ccc(F)c(C(=O)c2c[nH]c3ncc(Cl)cc23)c1F
In short: as §1

[12] = compound: CCCc1cc(C)[nH]c(=O)c1CNC(=O)c1cc(-c2ccnc(N3CCN(C)CC3)c2)cc2c1cnn2C(C)C
In short: as §1

givinostat = compound: CCN(CC)Cc1ccc2cc(COC(=O)Nc3ccc(C(=O)NO)cc3)ccc2c1 [givinostat]
In short: as §1

barasertib = compound: CCN(CCCOc1ccc2c(Nc3cc(CC(=O)Nc4cccc(F)c4)[nH]n3)ncnc2c1)CCOP(=O)(O)O [barasertib]
In short: as §1

UniProt Q13901, sequence (Q13901 whole entry, looked up): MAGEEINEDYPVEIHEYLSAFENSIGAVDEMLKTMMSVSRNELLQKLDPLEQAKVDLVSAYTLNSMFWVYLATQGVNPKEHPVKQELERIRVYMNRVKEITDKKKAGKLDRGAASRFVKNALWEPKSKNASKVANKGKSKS
UniProt O14578, sequence (O14578 whole entry, looked up): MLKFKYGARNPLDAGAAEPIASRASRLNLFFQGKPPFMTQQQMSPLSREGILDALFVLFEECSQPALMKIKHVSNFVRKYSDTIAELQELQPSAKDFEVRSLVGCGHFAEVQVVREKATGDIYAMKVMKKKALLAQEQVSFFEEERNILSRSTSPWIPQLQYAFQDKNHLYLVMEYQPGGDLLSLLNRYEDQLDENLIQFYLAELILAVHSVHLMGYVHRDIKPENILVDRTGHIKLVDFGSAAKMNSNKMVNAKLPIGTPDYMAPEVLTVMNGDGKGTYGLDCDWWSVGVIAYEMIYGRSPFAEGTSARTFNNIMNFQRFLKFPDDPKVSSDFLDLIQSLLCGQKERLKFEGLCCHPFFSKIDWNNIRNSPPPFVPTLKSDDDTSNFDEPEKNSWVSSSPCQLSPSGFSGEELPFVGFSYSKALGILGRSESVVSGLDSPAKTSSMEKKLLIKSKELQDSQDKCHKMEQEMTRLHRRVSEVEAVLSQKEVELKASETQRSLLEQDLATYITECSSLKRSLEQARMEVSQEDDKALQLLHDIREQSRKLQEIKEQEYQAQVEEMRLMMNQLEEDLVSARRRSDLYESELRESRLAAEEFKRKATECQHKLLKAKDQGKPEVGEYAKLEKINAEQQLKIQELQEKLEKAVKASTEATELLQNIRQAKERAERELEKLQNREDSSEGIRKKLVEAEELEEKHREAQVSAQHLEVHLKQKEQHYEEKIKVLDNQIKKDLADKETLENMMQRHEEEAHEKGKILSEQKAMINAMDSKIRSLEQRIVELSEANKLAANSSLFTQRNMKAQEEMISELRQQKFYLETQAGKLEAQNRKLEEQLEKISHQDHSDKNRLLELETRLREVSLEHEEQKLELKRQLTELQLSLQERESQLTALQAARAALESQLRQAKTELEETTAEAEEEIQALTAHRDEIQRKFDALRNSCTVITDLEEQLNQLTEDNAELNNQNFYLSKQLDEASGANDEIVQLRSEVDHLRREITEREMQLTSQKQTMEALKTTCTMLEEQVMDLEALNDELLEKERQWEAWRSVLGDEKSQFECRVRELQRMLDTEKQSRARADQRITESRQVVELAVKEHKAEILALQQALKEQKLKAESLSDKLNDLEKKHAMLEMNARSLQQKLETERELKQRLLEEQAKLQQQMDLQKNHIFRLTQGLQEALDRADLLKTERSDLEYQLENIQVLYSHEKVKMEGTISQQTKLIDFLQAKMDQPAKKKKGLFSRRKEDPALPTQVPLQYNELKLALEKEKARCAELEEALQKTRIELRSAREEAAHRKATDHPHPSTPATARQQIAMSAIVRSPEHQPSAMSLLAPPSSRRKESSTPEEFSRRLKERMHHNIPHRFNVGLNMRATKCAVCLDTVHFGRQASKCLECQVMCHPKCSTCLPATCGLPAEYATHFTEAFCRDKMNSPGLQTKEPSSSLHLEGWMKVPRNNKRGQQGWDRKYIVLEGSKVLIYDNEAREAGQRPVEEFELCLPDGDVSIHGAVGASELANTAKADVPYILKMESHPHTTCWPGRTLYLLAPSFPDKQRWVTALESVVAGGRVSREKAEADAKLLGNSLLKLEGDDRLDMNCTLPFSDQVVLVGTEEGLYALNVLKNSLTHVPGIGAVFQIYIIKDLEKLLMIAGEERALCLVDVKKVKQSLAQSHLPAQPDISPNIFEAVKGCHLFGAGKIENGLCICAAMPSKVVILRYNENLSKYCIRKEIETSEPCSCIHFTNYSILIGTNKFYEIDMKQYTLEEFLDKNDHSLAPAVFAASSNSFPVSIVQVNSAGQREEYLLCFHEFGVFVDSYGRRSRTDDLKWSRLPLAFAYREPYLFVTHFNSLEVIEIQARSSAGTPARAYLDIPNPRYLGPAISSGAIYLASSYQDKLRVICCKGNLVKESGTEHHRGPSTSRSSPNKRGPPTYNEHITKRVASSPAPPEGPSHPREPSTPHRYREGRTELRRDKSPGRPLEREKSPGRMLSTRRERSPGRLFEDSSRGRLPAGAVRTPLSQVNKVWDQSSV
UniProt Q99627, sequence (Q99627 whole entry, looked up): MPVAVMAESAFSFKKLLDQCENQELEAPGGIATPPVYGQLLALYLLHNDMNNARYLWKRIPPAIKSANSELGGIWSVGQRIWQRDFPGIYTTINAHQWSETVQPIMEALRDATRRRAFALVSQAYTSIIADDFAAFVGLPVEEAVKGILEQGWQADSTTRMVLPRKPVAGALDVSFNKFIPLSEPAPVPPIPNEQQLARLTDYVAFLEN
UniProt P48730, sequence (P48730 whole entry, looked up): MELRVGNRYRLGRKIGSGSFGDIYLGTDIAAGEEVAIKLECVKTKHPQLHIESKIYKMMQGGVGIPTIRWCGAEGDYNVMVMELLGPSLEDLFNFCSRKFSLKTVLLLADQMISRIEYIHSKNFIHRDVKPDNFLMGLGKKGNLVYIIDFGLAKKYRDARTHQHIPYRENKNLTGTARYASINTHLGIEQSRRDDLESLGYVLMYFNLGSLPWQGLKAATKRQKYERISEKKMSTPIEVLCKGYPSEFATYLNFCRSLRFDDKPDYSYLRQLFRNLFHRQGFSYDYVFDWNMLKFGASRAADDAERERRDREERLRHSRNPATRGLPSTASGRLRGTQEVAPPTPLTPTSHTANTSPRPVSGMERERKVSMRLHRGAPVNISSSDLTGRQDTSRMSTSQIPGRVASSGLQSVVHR
UniProt Q13057, sequence (Q13057 whole entry, looked up): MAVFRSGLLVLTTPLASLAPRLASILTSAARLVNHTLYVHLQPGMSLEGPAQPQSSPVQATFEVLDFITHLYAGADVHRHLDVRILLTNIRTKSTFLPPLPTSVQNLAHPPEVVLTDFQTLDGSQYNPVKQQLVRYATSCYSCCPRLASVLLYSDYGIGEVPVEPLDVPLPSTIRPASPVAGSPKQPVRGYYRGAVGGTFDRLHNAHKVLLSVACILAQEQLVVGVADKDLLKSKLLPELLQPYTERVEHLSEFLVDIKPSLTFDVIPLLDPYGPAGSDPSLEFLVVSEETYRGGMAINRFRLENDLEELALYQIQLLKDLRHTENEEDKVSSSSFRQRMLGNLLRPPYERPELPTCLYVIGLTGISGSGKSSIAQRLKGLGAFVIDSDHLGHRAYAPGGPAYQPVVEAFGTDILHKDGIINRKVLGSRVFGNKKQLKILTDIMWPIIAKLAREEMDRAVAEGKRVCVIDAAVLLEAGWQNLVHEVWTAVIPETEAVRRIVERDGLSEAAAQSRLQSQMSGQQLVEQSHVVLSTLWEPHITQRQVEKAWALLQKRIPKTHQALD
UniProt P48509, sequence (P48509 whole entry, looked up): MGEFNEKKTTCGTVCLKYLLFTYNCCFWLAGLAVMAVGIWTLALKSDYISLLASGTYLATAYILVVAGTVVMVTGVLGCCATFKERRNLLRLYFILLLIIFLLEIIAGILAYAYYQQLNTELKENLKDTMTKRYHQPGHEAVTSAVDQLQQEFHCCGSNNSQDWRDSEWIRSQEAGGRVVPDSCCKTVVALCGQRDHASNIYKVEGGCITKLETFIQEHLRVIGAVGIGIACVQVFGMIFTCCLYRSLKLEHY
UniProt O60563, sequence (O60563 whole entry, looked up): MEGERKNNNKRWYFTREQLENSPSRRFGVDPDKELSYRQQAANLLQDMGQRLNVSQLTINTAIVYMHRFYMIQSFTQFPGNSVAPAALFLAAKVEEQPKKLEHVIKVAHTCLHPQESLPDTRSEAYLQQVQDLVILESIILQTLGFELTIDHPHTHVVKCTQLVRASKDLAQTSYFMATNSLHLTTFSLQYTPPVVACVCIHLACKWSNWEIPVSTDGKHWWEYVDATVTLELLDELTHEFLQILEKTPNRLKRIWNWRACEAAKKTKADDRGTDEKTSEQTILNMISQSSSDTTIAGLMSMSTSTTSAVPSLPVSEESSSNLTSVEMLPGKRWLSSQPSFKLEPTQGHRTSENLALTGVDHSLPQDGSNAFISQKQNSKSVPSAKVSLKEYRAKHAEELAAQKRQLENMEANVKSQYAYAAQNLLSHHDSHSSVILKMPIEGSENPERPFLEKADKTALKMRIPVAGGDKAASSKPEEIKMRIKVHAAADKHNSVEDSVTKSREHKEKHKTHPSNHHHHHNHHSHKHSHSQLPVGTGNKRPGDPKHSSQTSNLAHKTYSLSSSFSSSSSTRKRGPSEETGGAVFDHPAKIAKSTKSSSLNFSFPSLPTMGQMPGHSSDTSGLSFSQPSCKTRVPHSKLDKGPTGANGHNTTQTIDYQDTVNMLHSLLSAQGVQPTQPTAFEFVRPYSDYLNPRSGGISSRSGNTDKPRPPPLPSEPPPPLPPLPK

Target | log2 fold change (IRAK-1-4 Inhibitor I) | log2 fold change (ibrutinib) | log2 fold change [1] | log2 fold change (ralimetinib) | log2 fold change [2] | log2 fold change [3] | log2 fold change [4] | log2 fold change (pinometostat) | log2 fold change [5] | log2 fold change [6] | log2 fold change [7] | log2 fold change [8] | log2 fold change [9] | log2 fold change [10] | log2 fold change (Nexturastat A) | log2 fold change (vemurafenib) | log2 fold change [11] | log2 fold change [12] | log2 fold change (givinostat) | log2 fold change (barasertib)
CIT isoform 4 (UniProt O14578) | -0.013 | -0.057 | -0.462 (active) | -0.008 | -0.077 | -0.021 | 0.045 | -0.005 | 0.045 | 0.118 | -0.105 | 0.017 | -0.003 | -0.032 | -0.02 | -0.012 | 0.01 | 0.002 | 0.033 | 0.047
CSNK1D (UniProt P48730) | -0.041 | 0.002 | 0.768 (active) | 0.216 | -0.001 | -0.138 | 0.077 | 0.13 | 0.019 | 0.063 | -0.001 | 0.003 | -0.033 | -0.018 | 0.117 | 0.081 | -0.047 | 0.015 | -0.254 | -0.032
COASY isoform 2 (UniProt Q13057) | 0.039 | 0.004 | -0.016 | -0.032 | -0.063 | 0.037 | -0.02 | 0.005 | -0.018 | 0.079 | -0.002 | -0.058 | 0.057 | 0.029 | 0.021 | 0.054 | 0.209 | -0.007 | -0.04 | 0.029
C1D (UniProt Q13901) | 0.013 | -0.041 | -0.081 | 0.016 | -0.047 | 0.072 | 0.055 | -0.081 | 0.084 | -0.004 | 0.058 | 0.002 | -0.015 | -0.045 | -0.053 | -0.046 | -0.175 | -0.019 | -0.002 | 0.104
CCNT1 (UniProt O60563) | -0.004 | 0.001 | -0.603 (active) | 0.054 | 0.042 | -0.375 (active) | 0.105 | 0.213 | -0.003 | -0.112 | -0.033 | -0.018 | -0.02 | 0.005 | 0.218 | 0.027 | 0.007 | 0.023 | 0.022 | 0.022
CD151 (UniProt P48509) | -0.077 | 0.012 | 0.025 | 0.013 | -0.021 | -0.017 | 0.027 | -0.054 | 0.082 | 0.083 | -0.125 | -0.057 | -0.002 | 0.027 | -0.159 | -0.103 | 0 | -0.21 | 0.018 | -0.052
CDK12 (UniProt Q9NYV4) | -0.179 | 0.008 | -0.566 | 0.138 | 0.067 | -0.211 | 0.006 | 0.399 | 0.041 | -0.014 | 0.049 | -0.001 | -0.079 | -0.077 | 0.278 | -0.047 | -0.002 | 0.104 | 0.026 | -0.083
COPS8 (UniProt Q99627) | -0.006 | 0.039 | -0.011 | -0.042 | 0.031 | 0.043 | 0.027 | -0.021 | -0.006 | 0.13 | 0.031 | -0.04 | 0 | -0.09 | 0.126 | -0.003 | -0.031 | -0.056 | 0.049 | 0.009
